{"source": "PubChem BioAssay AID651739", "about": "(Broad Institute, 2012)", "note": "About 4,100 (73%) of roughly 5,600 compounds were called active. Inconclusive results (about 4%) are left out. So high a share suggests a set chosen from earlier hits. The list is a sample of the results. A number with no mark means an inactive call.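 The calls were made as follows: active = mean replicate inhibition above about 95% and at least 55% of replicates individually reaching it (limit read from the data); inconclusive = only one of the two criteria is met; inactive = neither criterion is met.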", "data": [{"experiment": "T. cruzi intracellular proliferation inhibitors, confirmation, cell-based, NIH3T3 host, beta-gal parasite, luminescence, cherry-pick (AID 651739)", "details": "T. cruzi beta-gal in NIH3T3, GalScreen luminescence, 90 h; at 8.35 µM; active compounds read high", "values": [{"smiles": "C[C@@H]1CN([C@H](C)CO)S(=O)(=O)c2ccc(C#C[C@@H](C)O)cc2O[C@@H]1CN(C)Cc1ccc(-c2ccccc2)cc1", "inhibition": "96.5% (active)"}, {"smiles": "COc1cccc(S(=O)(=O)N2CCCCN3[C@H](CO)[C@H](c4ccc(-c5ccncc5)cc4)[C@H]3C2)c1", "inhibition": "110% (active)"}, {"smiles": "COc1ccccc1C#Cc1ccc([C@H]2[C@H](CO)N3CCCCN(C(=O)C4CCC4)C[C@@H]23)cc1", "inhibition": "114% (active)"}, {"smiles": "CC(C)NC(=O)N(C)C[C@H]1OCc2cn(nn2)CCCC(=O)N([C@@H](C)CO)C[C@H]1C", "inhibition": "2.94%"}, {"smiles": "C[C@@H]1CN([C@H](C)CO)C(=O)c2cccc(NC(=O)c3ccc(-c4nccs4)cc3)c2O[C@@H]1CN(C)C(=O)Nc1ccc(C(F)(F)F)cc1", "inhibition": "104% (active)"}, {"smiles": "C[C@H]1CN([C@@H](C)CO)S(=O)(=O)c2ccc(C3=CCCCC3)cc2O[C@@H]1CN(C)Cc1ccccc1", "inhibition": "102% (active)"}, {"smiles": "O=S(=O)(c1ccccc1)N1CC[C@@H]2[C@@H](CO)Nc3ccc(C#Cc4cccc(F)c4)cc3[C@@H]21", "inhibition": "100% (active)"}, {"smiles": "CC(C)(O)C#Cc1ccc([C@@H]2[C@H](CO)N3CCCCN(C(=O)c4cccc(F)c4)C[C@@H]23)cc1", "inhibition": "76.7%"}, {"smiles": "Cc1ccccc1S(=O)(=O)N1CC[C@H]2[C@H](CO)Nc3ccc(-c4cccc(F)c4)cc3[C@H]21", "inhibition": "105% (active)"}, {"smiles": "C[C@@H]1CN([C@H](C)CO)C(=O)c2cc(-c3cncnc3)cnc2O[C@H]1CN(C)C(=O)Nc1ccc2c(c1)OCO2", "inhibition": "-15.5%"}, {"smiles": "COc1ccc(S(=O)(=O)Nc2ccc3c(c2)C(=O)N([C@H](C)CO)C[C@H](C)[C@H](CN(C)Cc2ccc(C(F)(F)F)cc2)O3)cc1", "inhibition": "106% (active)"}, {"smiles": "C[C@H]1CN([C@@H](C)CO)C(=O)c2ccccc2-c2ccccc2CO[C@@H]1CN(C)S(=O)(=O)c1ccc(C(F)(F)F)cc1", "inhibition": "99.2% (active)"}, {"smiles": "C[C@@H]1CN([C@H](C)CO)C(=O)Cc2cc(NC(=O)Cc3ccccc3)ccc2O[C@H]1CN(C)Cc1ccc(Oc2ccccc2)cc1", "inhibition": "112% (active)"}, {"smiles": "C[C@@H]1CN([C@H](C)CO)C(=O)c2cc(NS(=O)(=O)c3ccc(Cl)cc3)ccc2O[C@@H](C)CCCCO[C@H]1CN(C)Cc1ccccc1", "inhibition": "97.6% (active)"}, {"smiles": "C[C@H]1CN([C@@H](C)CO)C(=O)Cc2cc(NC(=O)Cc3cn(C)c4ccccc34)ccc2O[C@@H]1CN(C)Cc1ccccc1", "inhibition": "77.4%"}, {"smiles": "O=C(Nc1ccc(Cl)cc1)N[C@@H]1CC[C@@H](CCNC(=O)c2ccccc2F)O[C@H]1CO", "inhibition": "45.6%"}, {"smiles": "C[C@H](CO)N1C[C@H](C)[C@H](CN(C)Cc2ccc(-c3ccccc3)cc2)Oc2ccc(NC(=O)Nc3ccc(F)cc3)cc2CC1=O", "inhibition": "110% (active)"}, {"smiles": "CC(C)CC#Cc1ccc2c(c1)O[C@H](CN(C)Cc1ccncc1)[C@H](C)CN([C@H](C)CO)S2(=O)=O", "inhibition": "97.8% (active)"}, {"smiles": "CN1C(=O)c2cc(NC(=O)c3cnccn3)ccc2OC[C@@H]2O[C@@H](CC(=O)N[C@H]3CCN(Cc4ccccc4)C3)CC[C@H]21", "inhibition": "71.5%"}, {"smiles": "CN(C)C(=O)c1ccc(-c2ccc([C@H]3[C@@H](CO)N4CCCCN(CC5CC5)C[C@H]34)cc2)cc1", "inhibition": "90%"}, {"smiles": "COc1ccc(C#Cc2cnc3c(c2)C(=O)N([C@@H](C)CO)C[C@H](C)[C@@H](CN(C)C(C)=O)O3)cc1", "inhibition": "19.7%"}, {"smiles": "C[C@@H]1CCCCO[C@H](CN(C)S(=O)(=O)c2ccc(F)cc2)[C@H](C)CN([C@@H](C)CO)C(=O)c2cc(NS(=O)(=O)c3ccccc3)ccc2O1", "inhibition": "109% (active)"}, {"smiles": "C[C@H](CO)N1C[C@H](C)[C@H](CN(C)Cc2ccc(C(F)(F)F)cc2)OCCCC[C@H](C)Oc2ccc(NS(=O)(=O)c3ccc(Cl)cc3)cc2C1=O", "inhibition": "91.8%"}, {"smiles": "Cc1cccc(-c2ccc([C@H]3[C@@H](CO)N4CCCCN(Cc5cncnc5)C[C@H]34)cc2)c1", "inhibition": "84.9%"}, {"smiles": "C[C@H]1CCCCO[C@H](CN(C)Cc2ccccc2)[C@@H](C)CN([C@@H](C)CO)C(=O)c2cc(NC(=O)NC3CCCCC3)ccc2O1", "inhibition": "111% (active)"}, {"smiles": "O=C(Cc1ccccc1)N1CC[C@H]2[C@H](CO)Nc3ccc(-c4ccccc4F)cc3[C@H]21", "inhibition": "103% (active)"}, {"smiles": "C/C=C/c1ccc([C@H]2[C@@H](CNC(C)C)N(c3nc(CC)cs3)[C@H]2CO)cc1", "inhibition": "101% (active)"}, {"smiles": "C[C@H](O)C#Cc1ccc([C@@H]2[C@H]3CN(S(=O)(=O)c4ccccc4)CCCCN3[C@H]2CO)cc1", "inhibition": "32.8%"}, {"smiles": "Cc1ccc(-c2cnc3c(c2)C(=O)N([C@@H](C)CO)C[C@@H](C)[C@H](CN(C)Cc2ccccc2F)O3)cc1", "inhibition": "102% (active)"}, {"smiles": "COc1ccc(NC(=O)N2CC[C@@H]3[C@@H](CO)N(C)c4ccc(-c5cccc(F)c5)cc4[C@@H]32)cc1", "inhibition": "100% (active)"}, {"smiles": "C[C@@H]1CN([C@@H](C)CO)C(=O)c2cc(C#CC3CCCCC3)cnc2O[C@H]1CN(C)S(=O)(=O)c1ccccc1", "inhibition": "107% (active)"}, {"smiles": "CCCN(C)C[C@H]1Oc2cc(C#CC3CCCC3)ccc2S(=O)(=O)N([C@H](C)CO)C[C@@H]1C", "inhibition": "105% (active)"}, {"smiles": "CCCC#Cc1ccc([C@@H]2[C@@H](C#N)N(C(=O)C3CCCC3)[C@@H]2CO)cc1", "inhibition": "107% (active)"}, {"smiles": "Cc1ccc(S(=O)(=O)N(C)C[C@@H]2OCCCC[C@@H](C)Oc3ccc(NS(=O)(=O)c4ccc(F)cc4)cc3C(=O)N([C@H](C)CO)C[C@H]2C)cc1", "inhibition": "97.7% (active)"}, {"smiles": "COc1cccc(S(=O)(=O)N2CCCCN3[C@H](C2)[C@H](c2ccc(C#CC(C)C)cc2)[C@@H]3CO)c1", "inhibition": "102% (active)"}, {"smiles": "O=C(C1CCC1)N1CCCCN2[C@H](CO)[C@H](c3ccc(-c4cccc(F)c4)cc3)[C@@H]2C1", "inhibition": "109% (active)"}, {"smiles": "CNC[C@H]1OCCCC[C@H](C)Oc2ccc(NC(=O)Nc3c(C)noc3C)cc2C(=O)N([C@H](C)CO)C[C@H]1C", "inhibition": "104% (active)"}, {"smiles": "C[C@H](CO)N1C[C@H](C)[C@H](CN(C)C(=O)C2CCCCC2)Oc2ncc(C#Cc3cccc(F)c3)cc2C1=O", "inhibition": "102% (active)"}, {"smiles": "OC[C@@H]1[C@H](c2ccc(C#CC3(O)CCCC3)cc2)[C@H]2CN(Cc3cncnc3)CCCCN12", "inhibition": "99.2% (active)"}, {"smiles": "C[C@H]1CCCCO[C@@H](CN(C)S(=O)(=O)c2cccs2)[C@@H](C)CN([C@@H](C)CO)C(=O)c2cc(NS(=O)(=O)c3ccc(Cl)cc3)ccc2O1", "inhibition": "101% (active)"}, {"smiles": "C[C@H]1CN([C@@H](C)CO)C(=O)CCCn2cc(nn2)CO[C@H]1CN(C)C(=O)c1ccccc1", "inhibition": "103% (active)"}, {"smiles": "O=C(c1ccccn1)N1CC[C@@H]2[C@H]1c1cc(-c3ccccc3)ccc1N[C@@H]2CO", "inhibition": "107% (active)"}, {"smiles": "CS(=O)(=O)N1[C@@H](C#N)[C@H](c2ccc(C#CC3CCCCC3)cc2)[C@@H]1CO", "inhibition": "103% (active)"}, {"smiles": "CCCC#Cc1ccc2c(c1)O[C@@H](CN(C)C(=O)c1ccccc1F)[C@H](C)CN([C@H](C)CO)S2(=O)=O", "inhibition": "105% (active)"}, {"smiles": "OC[C@@H]1Nc2ccc(-c3cccc(F)c3)cc2[C@H]2[C@@H]1CCN2Cc1ccncc1", "inhibition": "114% (active)"}, {"smiles": "O=C(c1cnccn1)N1CC[C@@H]2[C@H](CO)Nc3ccc(-c4cccc(F)c4)cc3[C@@H]21", "inhibition": "109% (active)"}, {"smiles": "C[C@H]1CN([C@@H](C)CO)S(=O)(=O)c2ccc(C#CC3CCCC3)cc2O[C@H]1CN(C)C(=O)Cc1ccncc1", "inhibition": "110% (active)"}, {"smiles": "CC(=O)N1CC[C@@H]2[C@H](CO)Nc3ccc(C#Cc4ccccc4F)cc3[C@@H]21", "inhibition": "70.2%"}, {"smiles": "C[C@H](CO)N1C[C@H](C)[C@H](CN(C)S(=O)(=O)c2ccccc2)Oc2ncc(-c3cccc(C(F)(F)F)c3)cc2C1=O", "inhibition": "108% (active)"}, {"smiles": "COc1ccc(S(=O)(=O)Nc2ccc3c(c2)C(=O)N([C@@H](C)CO)C[C@H](C)[C@H](CN(C)Cc2ccc(C(F)(F)F)cc2)O3)cc1", "inhibition": "104% (active)"}, {"smiles": "O=S(=O)(Cc1ccccc1)N1CCCCN2[C@@H](CO)[C@H](c3ccc(-c4ccccc4)cc3)[C@@H]2C1", "inhibition": "97.9% (active)"}, {"smiles": "N#C[C@@H]1[C@@H](c2ccccc2)[C@@H](CO)N1C(=O)Cc1ccccc1", "inhibition": "78.3%"}, {"smiles": "C[C@H](CO)N1C[C@H](C)[C@H](CN(C)C(=O)Nc2ccc3c(c2)OCO3)Oc2ncc(C#Cc3cccc(F)c3)cc2C1=O", "inhibition": "85.5%"}, {"smiles": "COc1ccccc1C#Cc1ccc([C@@H]2[C@H](CO)N3CCCCN(C(=O)C4CCCC4)C[C@@H]23)cc1", "inhibition": "99.8% (active)"}, {"smiles": "COc1ccc(S(=O)(=O)Nc2ccc3c(c2)C(=O)N([C@@H](C)CO)C[C@H](C)[C@@H](CN(C)Cc2ccc(C(F)(F)F)cc2)O3)cc1", "inhibition": "88.7%"}, {"smiles": "C[C@@H]1CCCCO[C@H](CN(C)Cc2ccc(Cl)c(Cl)c2)[C@H](C)CN([C@@H](C)CO)C(=O)c2cc(NC(=O)C3CCCCC3)ccc2O1", "inhibition": "97.4% (active)"}, {"smiles": "C[C@@H]1CN([C@@H](C)CO)C(=O)Cc2cc(NC(=O)C3CCCCC3)ccc2O[C@@H]1CN(C)Cc1ccc(C(=O)Nc2ccccc2N)cc1", "inhibition": "103% (active)"}, {"smiles": "COc1cccc(C#Cc2ccc([C@@H]3[C@H](C#N)N[C@H]3CO)cc2)c1", "inhibition": "101% (active)"}, {"smiles": "CCCNC(=O)N1[C@@H]2c3cccc(=O)n3C[C@H]1[C@H](CO)[C@H]2C(=O)NCC(F)(F)F", "inhibition": "21.5%"}]}]}
